Data published in PubChem BioAssay (NCI).
Compounds without any hit were thinned out: in the full panel of roughly 79,000, 15% have a hit. A number with no mark means an inactive call. The source made the active and inactive calls. Rule as the data show it: active = growth inhibition above about 70%; inactive = the rest.

Tests used:
[1] = NCI Yeast Anticancer Drug Screen. Data for the rad50 strain (AID 155);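 also: 0% = growth of vehicle-only cultures of the same strain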; details: S. cerevisiae rad50 strain growth inhibition; at 50.0 µM; hits give high values
How it was run: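 Inhibition values express reduced yeast growth in compound-treated cultures relative to vehicle-treated controls.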

[2] = NCI Yeast Anticancer Drug Screen. Data for the mec2-1 strain (AID 157); details: S. cerevisiae mec2-1 strain, at 50.0 µM, hits give high values
How it was run: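 Test agents were screened against the mec2-1 yeast strain, with defined DNA repair or cell cycle alteration. Growth was scored as inhibition against vehicle-only controls.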

[3] = NCI Yeast Anticancer Drug Screen. Data for the sgs1 mgt1 strain (AID 161);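 also: 0% = growth of cultures given vehicle only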; details: S. cerevisiae sgs1 mgt1 strain, at 50.0 µM, hits give high values
How it was run: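 Mutant yeast exposed to compound; growth scored against vehicle-only wells.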

[4] = NCI Yeast Anticancer Drug Screen. Data for the cln2 rad14 strain (AID 165);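 also: 0% = growth equal to vehicle treated cultures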; details: S. cerevisiae cln2 rad14 strain, at 50.0 µM, hits give high values
How it was run: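 Growth of compound-exposed yeast (cln2 rad14 genotype) measured and expressed as inhibition relative to vehicle.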

[5] = NCI Yeast Anticancer Drug Screen. Data for the bub3 strain (AID 167); details: S. cerevisiae bub3 mutant strain, at 50.0 µM, hits give high values
How it was run: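 Steps: expose the mutant yeast strain to compound; grow alongside vehicle-treated cultures; measure growth; express inhibition against the vehicle cultures.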

[6] = NCI Yeast Anticancer Drug Screen. Data for the mlh1 rad18 strain (AID 175); details: S. cerevisiae mlh1 rad18 strain growth inhibition; at 50.0 µM; hits give high values
How it was run: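 In this whole-cell yeast screen, a strain with altered DNA damage repair is challenged with compound, and its growth is measured against matched vehicle-treated controls.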

SMILES | growth inhibition [1] | growth inhibition [2] | growth inhibition [3] | growth inhibition [4] [%] | growth inhibition [5] | growth inhibition [6]
OC(CBr)CBr | 1.8% | -7.45% | 0.4% | -42.8 | -3.05% | 9.9%
C/C(N)=C\c1nc(=O)ccs1 | 10.9% | 11.8% | 2.35% | 24.8 | 5.2% | 13.3%
CC1CC(=O)Nc2ccccc2N1C(=O)C1CC1 (stereo not drawn) | -8.15% | -33.4% | -2.75% | 2.7 | -11.6% | -1.85%
CCCCCCCCCCCCCCCCS(=O)(=O)N/N=c1\cc(-c2ccccc2Cl)c2ccccc2n1C | -0.15% | -16.9% | 1.95% | 6.45 | -11.1% | 3.35%
COc1ccc(C)cc1NC(=S)NC(=O)c1cccc2ccccc12 | -38.6% | 12.9% | 9.85% | -61.1 | 40% | -1.55%
N#CC(c1ccc(O)cc1)N1CCN(C(C#N)c2ccc(O)cc2)CC1 (stereo not drawn) | -1.5% | 1% | -33.2% | -26.8 | -25.2% | -43.4%
C=C(C)COc1ccc(C)cc1Br | -4.05% | -4.05% | 0% | -51.8 | 7.1% | -13%
OC(C1=C/C(=C\c2ccncc2)c2ccccc21)c1ccncc1 (stereo not drawn) | 84.7% (active) | 86.5% (active) | 96.8% (active) | 47.6 | 86.3% (active) | 93% (active)
COC1CCC2(C)C3CCC4C(=CCC5C(C)(C)C(O)CCC45C)CC3(C)CCC2C1(C)C (stereo not drawn) | -8.45% | -12.3% | -31.3% | -25.4 | 1.2% | -12.7%
O=C(Nc1ccc(N=C=S)cc1Cl)c1cc(Cl)cc(Cl)c1O | 82.3% (active) | 56.9% | 78.5% (active) | 67.7 | 82.5% (active) | 82.5% (active)
COc1ccccc1NC(=S)N/N=C(/c1ccccc1)c1ccccn1 | -50.9% | 22.6% | 17.4% | 15.1 | 20.2% | 10.6%
C[C@@H](C1CC[C@H]2[C@@H]3[C@@H]4O[C@@H]4[C@@]4(O)CC=CC(=O)[C@]4(C)[C@H]3C[C@H](O)[C@]12C)[C@H]1C[C@]2(C)O[C@]2(C)C(=O)O1 (stereo partly drawn) | 1.35% | -3.25% | -2.9% | 29.5 | 2.65% | -48.6%
Cc1ccc(S(=O)(=O)Nc2ccc(C(=O)Cl)cc2)cc1 | 4.8% | 25.4% | 23.5% | 6.9 | 27.4% | 11.8%
Nc1cc(=O)[nH]c(N2CCN(c3ccccc3)CC2)n1 | 1.15% | -4.9% | -14.3% | 6.15 | 6.15% | 12.4%
CCN(CC)CC(O)Cn1cnc2c(SC)ncnc21 (stereo not drawn) | -0.75% | 0.6% | -2.95% | 5.5 | 4.5% | -1.9%
CCN(CC)CCNC(=O)Nc1ccc(OC)cc1 | 2.15% | 24% | 13.8% | -0.05 | 32.8% | 7.65%
O=c1[nH]c2cc(Cl)ccc2nc1C1=C(O)c2ccccc2C1 | 32% | 12.7% | 23.6% | 3.35 | 6.7% | 30.6%
COc1cccc(C2c3cc4c(cc3OC(C)(N3CCCC3)C2C)OCO4)c1OC (stereo not drawn) | -4% | -4.7% | -4.8% | -4.25 | -13.5% | 12.1%
NNc1cccc(Cl)n1 | 6.65% | -4.7% | -5.5% | 17.6 | -9.8% | 8.05%

SMILES | growth inhibition [1] | growth inhibition [2] | growth inhibition [3] | growth inhibition [4] [%] | growth inhibition [5] | growth inhibition [6]
O=C(CCCCCC(=O)CC(=O)CCc1ccccc1)CC(=O)CCc1ccccc1 | 53.3% | 36.4% | 53.5% | 15.4 | 19.1% | 56.6%
O=C1NN2CCCN=C2c2ncccc21 | 15.2% | 2.1% | 8.1% | 17.1 | 2.7% | 20.8%
Cc1cc(Cl)ccc1N=C1NC(=O)C(CC(=O)Nc2ccc(Cl)cc2Cl)S1 (stereo not drawn) | 14.8% | 13.1% | -2.35% | -46.4 | -4.3% | 19.8%
N#CCCOCCN1CCN(c2cccc(Cl)c2)CC1 | 9.85% | -7.8% | 12% | -2.6 | 51.6% | 23.1%
CC(C)CCN(CC(C)C)C(=O)c1ccc([N+](=O)[O-])cc1 (tested in a mixture with another compound) | 16.1% | 0.6% | 8.75% | -3.25 | -5.6% | 14.1%
Nc1ccc(CC(=O)O)cc1 | 28.6% | -10.7% | -26.4% | -47.2 | 7.25% | 0.05%
S=c1[nH]n(-c2ccccc2)c(=S)s1 | -28.7% | -41.1% | -4.95% | -1.15 | 15.3% | -22.6%
CC(=O)Nc1ccc2ccccc2c1 | 7.15% | 5.4% | 0.3% | -25.1 | -4.1% | 1.4%
C=CCN=C(N)SCCN(CCSC(N)=NCC=C)C(N)=O | 36.1% | 10.7% | 36.2% | 34.2 | 4.05% | 13.1%
COc1ccc2ccccc2c1C1/C(=N/O)CCc2ccccc21 (stereo not drawn) | 30.4% | 15.2% | 12.2% | -37.3 | 10.6% | 14.7%
Cc1ccc(C(=O)/C(C#N)=C/Nc2c(C)n(C)n(-c3ccccc3)c2=O)cc1 | 17% | 23.6% | 20.1% | 12.8 | 19.5% | 26.5%
CCN=c1c([N+](=O)[O-])c(NC(=O)c2ccccc2)sn1CC | -9.1% | -5.65% | -5.5% | 28 | -7.75% | -5.7%
O=c1ccsc(=S)[nH]1 | -1% | -2.1% | -8.35% | 0.25 | 9.05% | -3.9%
OCn1c2ccccc2c2ccccc21 | 19.8% | 0.55% | 33.7% | 20.8 | 35.9% | 19.8%
O=[N+]([O-])c1ccc(CN(Cc2ccc([N+](=O)[O-])cc2)c2ccc3c(c2)C(O)c2ccccc2-3)cc1 (stereo not drawn) | 9.95% | 1% | 7.8% | 7.85 | 1.8% | 12.2%
CC(C)OC(=S)SCC(=O)c1ccc(-c2ccccc2)cc1 | 1.7% | 17.5% | 21.3% | -2.45 | 30.9% | 8.75%
NC(=S)NNC(=O)c1ccc([N+](=O)[O-])cc1 | 10.4% | 18.9% | -3.1% | -17.9 | 1.35% | 36.9%
CC1(C)CC(=NNC(N)=S)CC(C)(C)N1 | 1.3% | -7.2% | 14.3% | -51.9 | -16.2% | -0.95%
c1ccc2c(c1)CC1C3c4ccccc4C(c4ccccc43)C1C2 (stereo not drawn) | -12.1% | 3.1% | -8.95% | 8.35 | -16.2% | -25.1%
